Sampled rows, rich in hits. Any-hit rate of the full collection: about 3.2%.
USP2a block = qHTS Assay for Inhibitors of Ubiquitin-specific Protease USP2a Using CHOP2 as the Reporter | AID 463254, 2010 | USP2 core, Ub-CHOP2 coupled fluorogenic reporter, 485/531 | Potency, µM (highest dose often 38.3 µM), without a hit: top-dose activity change, negative = inhibition, hits mostly inhibitors | 0.01% of 330,000 active;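 further: potency means the concentration at half of the fitted maximal effect; plate controls were DMSO wells for no effect and full inhibition by NEM control for full effect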
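USP2 core (10nM final) preincubated 30min RT with compound in 20mM Tris-HCl pH 8.0, 2mM CaCl2, 2mM beta-mercaptoethanol, 0.05% CHAPS; 25nM Ub-CHOP2 plus 25nM reporter substrate added, fluorescence (Ex485/Em531) read after 60min.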
VDR inhibitor = Inhibitors of the vitamin D receptor (VDR): qHTS. VDR-SRC2-3 peptide fluorescence polarization, 2 h. 0.93% of 400,000 active. Potency, µM, without a hit: max response, negative = inhibition, actives largely listed as inhibitors. AID 504847, 2011. Vitamin D3 receptor (Homo sapiens), P11473; further: potency means the concentration at half of the fitted maximal effect
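Measured by FP: displacement of SRC2-3 coactivator peptide from VDR by library compounds, following a two-hour ambient incubation.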
Coupling enz = qHTS Assay for Inhibitors of Fructose-1,6-bisphosphate Aldolase from Giardia Lamblia: Coupling assay counterscreen; AID 2472, 2010; coupling enzyme system counterscreen, AmpLite Red fluorescence; 0.67% of 290,000 active; activity change, negative = inhibition, % at 58.2 µM, hits read low; in the data active means activity change below about -30%
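Compounds tested against the coupling enzymes alone at 57.5 uM final; readout was AmpLite Red fluorescence (525/598 nm) after 20 min at RT.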
PLK1 PBD block = qHTS for Inhibitors of PLK1-PDB (polo-like kinase 1 - polo-box domain): Primary Screen; Serine/threonine-protein kinase PLK1 (Homo sapiens), P53350; Plk1 PBD binding of FITC phosphopeptide, fluorescence polarization; Potency, µM, inactives show max response, negative = inhibition, actives largely listed as inhibitors; 2.8% of 360,000 active; further: potency means the concentration at half of the fitted maximal effect; series mostly up to about 57 µM; nearly all actives have a fitted effect of over 65% in size
GALK inhibitor = qHTS Assay for Inhibitors of Human Galactokinase (GALK) | P51570 | Purified GALK, Kinase-Glo residual ATP luminescence | Potency, µM (top dose mostly 57.5 µM), without a hit: at the highest dose activity change, negative = inhibition, most hits filed as inhibitors | 0.007% of 270,000 active; further: potency means the concentration at half of the fitted maximal effect
Target sequence (P51570 whole entry, looked up): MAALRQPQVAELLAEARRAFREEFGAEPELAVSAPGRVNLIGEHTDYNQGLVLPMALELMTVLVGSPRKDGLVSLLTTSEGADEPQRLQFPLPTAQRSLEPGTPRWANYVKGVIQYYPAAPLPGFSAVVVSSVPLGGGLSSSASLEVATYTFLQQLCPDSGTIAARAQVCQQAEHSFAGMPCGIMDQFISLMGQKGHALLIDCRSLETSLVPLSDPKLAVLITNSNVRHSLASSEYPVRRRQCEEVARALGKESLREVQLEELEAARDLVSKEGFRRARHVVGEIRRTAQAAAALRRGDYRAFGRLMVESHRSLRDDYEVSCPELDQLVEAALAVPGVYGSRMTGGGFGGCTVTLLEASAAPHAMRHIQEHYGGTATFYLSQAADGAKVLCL
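GALK at 5 nM final was combined with compound, 35 uM ATP and 100 uM galactose in HEPES pH8.0 with MgCl2 and DTT. The reaction ran one hour at room temperature before luminescent ATP detection.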
USP1 inh = Inhibitors of USP1/UAF1: Primary Screen. AID 743255, 2014. recombinant USP1/UAF1, Ub-Rhodamine cleavage fluorescence. Ubiquitin carboxyl-terminal hydrolase 1 (Homo sapiens), O94782. Potency, µM (series often up to 57.1 µM), without a hit: at the highest dose activity change, negative = inhibition, usual class: inhibitors. 0.23% of 390,000 active; further: potency means the concentration at half of the fitted maximal effect; nearly all actives have a fitted effect of over 60% in size
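High-throughput fluorogenic screen: 1nM USP1/UAF1 complex, Ub-Rho substrate 150nM final, 50mM HEPES pH 7.8 with 0.5mM EDTA, 0.1 mg/ml BSA, 1mM TCEP and 0.01% Tween-20.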
* = called active by the depositor; ? = inconclusive; · = no result shown; ! = not confirmed by another sample. Unless noted, the call rests on the fitted dose curve; in most records, active means well fitted curve in the direction sought with a large enough effect; inconclusive means small, poorly fitted or top-dose-only effect, or another doubt; inactive means no such curve, though single readings can be large; an effect the other way counts as inactive or inconclusive. Unless noted, on the % scale 0 is the no-effect control and ±100 the full control effect.

SMILES	USP2a block	VDR inhibitor	Coupling enz	PLK1 PBD block	GALK inhibitor	USP1 inh
Clc1ccccc1-c1nc(/C=N/N2CCOCC2)c2ccccn12	1%	?	-9	24µM*	7%	-12%
O=C1OC(Nc2ccc(F)c([N+](=O)[O-])c2)c2ccccc21 (stereo unspecified)	2%	?	1	-3%	·	-3%
COc1ccc(/C=C/C(=O)NCCN2CCOCC2)cc1OC	9%	-26%	1	17µM*	-2%	-9%
CC1(c2ccc(Cl)cc2Cl)OCC(Cn2ccnc2)O1 (stereo unspecified)	-1%	-1%	4	30µM*	2%	3%
COc1ccc(Cl)cc1N1C(=O)CN(Cc2cc(OC)c(OC)c(OC)c2)C1=S	-2%	?	-2	7.5µM*	-1%	-11%
CCOC(=O)c1c(-c2ccccc2)csc1NC(=O)C1CCCO1 (stereo unspecified)	2%	-61%	4	24µM*	0%	-6%
COc1ccccc1-n1cc(-c2ccc(C)cc2)[nH]c1=S	-1%	-13%	0	-6%	·	-19%
COc1ccc2c3c(cccc13)OCC2=O	4%	-4%	-18	-7%	5%	-8%
COc1ccc(/C=C(\C#N)C(=O)Nc2cc(S(=O)(=O)N3CCOCC3)ccc2N2CCCC2)cc1	3%	35µM*	-1	6.7µM*	0%	-24%
CC(C)(C)OC(=O)NCCCCCc1cn([C@@H](CO)C(=O)NCCCCCCCCCCC(=O)N2CCN(C(=O)OC(C)(C)C)CC2)nn1	-12%	-8%	·	-5%	·	-22%
CN(C)c1ccc(/C=N/n2c(COc3ccccc3)n[nH]c2=S)cc1	2%	-13%	5	11µM*	1%	-3%
CCc1nc2ccc(C(=O)NC3CCC(C)CC3)cc2nc1CC (stereo unspecified)	-4%	-25%	3	30µM*	8%	-16%
CCOC(=O)c1nc(N)c(C(=O)OCC)[nH]1	2%	-11%	0	11µM*	0%	-16%
Cc1[nH]n(-c2ccccc2)c(=S)c1C=NCCCN=Cc1c(C)[nH]n(-c2ccccc2)c1=S	-1%	?	-6	17µM*	3%	-23%
Cc1sc(NC(=O)C2c3ccccc3Oc3ccccc32)c(C(=O)OC(C)C)c1C	·	-12%	·	·	·	-20%
O=C(NC1CCCCC1)Oc1cc2oc(=O)sc2cc1Br	1%	45µM*	2	2.1µM*	-2%	-5%
O=C1COc2ccc(-c3csc(NCC4CCCO4)n3)cc2N1 (stereo unspecified)	3%	5%	-4	-12%	0%	-16%
CCc1c(C)sc(NC(=O)C2CCCCC2C(=O)O)c1C(N)=O (stereo unspecified)	3%	79µM*	0	?	-3%	-3%
CCO/C(C)=N/Oc1cccc(N(C)C)c1	·	·	·	-8%	·	·
CC(=O)N1c2ccc(S(=O)(=O)NCC3CCC(C(=O)N4CCCC(C)C4)CC3)cc2CC1C (stereo unspecified)	-2%	?	·	21µM*	-3%	-29%
CC(C)(C)CC(C)(C)SSc1n[nH]c(=S)s1	·	?	·	27µM*	·	-8%
NC(=O)COC(=O)C12CC3CC(CC(O)(C3)C1)C2	-1%	?	1	?	0%	-12%
COc1ccc(S(=O)(=O)Nc2ccc3c(c2)N(C(C)=O)CCC3)cc1OC	1%	-7%	·	3%	·	7%
Cc1onc(C(=O)Nc2ccccc2C(F)(F)F)c1[N+](=O)[O-]	2%	-18%	·	-10%	5%	-11%
CCCc1c(OCC(O)COc2ccc3c(=O)cc(C(=O)O)oc3c2CCC)ccc(C(C)=O)c1O (stereo unspecified)	·	45µM*	3	·	·	·

Screening data as filed in PubChem.
